Results published in PubChem BioAssay (NCI).
About 83,000 compounds went through this panel and 20% of them were active in at least one assay; those are over-represented in the sample as a whole.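 The test compound was applied at a single concentration to cells in 96-well plates for 48 hours, and percent growth was recorded.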 A number with no mark means an inactive call. Active and inactive are the calls of the source. The calls were made as follows: active = growth percent below 10; inactive = the rest.

System: MDA-MB-468 breast
Assay: NCI-60 one-dose screen, 48 h (100 = growth as untreated, 0 = no growth, -100 = all killed)
Conditions: 10 µM unless noted

Row | SMILES | growth
1 | CCN(CC)c1ccc2c(c1)Oc1nc(N)c(C#N)c(N)c1C2Sc1ccc(OC)cc1 (stereo not given) | -35.3% (active)
2 | COc1cccc(-c2nc(-c3ccc(NC(=O)OC(C)C)cc3)[nH]c2-c2ccnc(Br)c2)c1 | 18.2%
3 | O=C(NNc1nc2cc(F)cc(F)c2n2cccc12)c1ncccn1 | 3.64% (active)
4 | COc1ccc(OC)c(-c2c(C#N)c(-c3ccc(Cl)cc3)nc3c2c(-c2ccccc2)nn3-c2ccccc2)c1 | 103%
5 | COc1ccc(/C=C/C(=O)c2ccc(NC(=O)CSc3nnc(-c4cc(-c5ccccc5)nc5ccccc45)n3-c3ccccc3)cc2)cc1 | 97.2%
6 | CC12CCC(CC1)C(C)(C)O2 | 108%
7 | O=c1[nH][n+](-c2ccc(Cl)cc2)no1 | 93.2%
8 | O=C1/C(=C\c2ccc(Cl)cc2)CN(C(=O)c2ccccc2)C/C1=C\c1ccc(Cl)cc1 | -17.7% (active)
9 | C=CCCCCOc1cccc(/C=C2\N=C3SCCCN3C2=O)c1 | 89%
10 | Cn1ccnc1CN1CCSC(C(=O)Nc2ccccc2)C1 (stereo not given) | 87.8%
11 | COCCOc1cc2ncnc(N3CCN(S(=O)(=O)c4ccccc4Cl)CC3)c2cc1OCCOC | 57.1%
12 | OC(CN1CCCC2CCCCC21)c1cc2ccccc2c2ccccc12 (stereo not given) | -24.4% (active)
13 | COc1cnc2c(c1)C(=O)c1c-2n(CCCCl)c(=O)c2ccncc12 | 34.1%
14 | COc1nccc2c(Sc3ccccc3)nc(N)nc12 | 112%
15 | Cc1ccccc1COc1ccc(-c2onc(C)c2-c2ccc(Cl)cc2)cc1 | 36.1%
